Reference: ChEMBL document CHEMBL1157539, “Thousands of chemical starting points for antimalarial lead identification” (Nature, 2010)

Key:
Type in all cases: functional
Plasmodium falciparum [1] = experiment: GSK_TCMDC: Inhibition of Plasmodium falciparum 3D7 in whole red blood cells, using parasite LDH activity as an index of growth. Test compounds present at 2uM
Plasmodium falciparum [2] = experiment: GSK_TCMDC: Inhibition of Plasmodium falciparum Dd2 in whole red blood cells, using parasite LDH activity as an index of growth. Test compounds present at 2uM
HepG2 = experiment: GSK_TCMDC: Percent inhibition of human HepG2 cell line. Test compounds present at 10uM.

| SMILES | Inhibition (Plasmodium falciparum [1]) [%] | Inhibition (Plasmodium falciparum [2]) [%] | Inhibition (HepG2) [%] |
| --- | --- | --- | --- |
| CC(C)(C)c1ccc(CN2CCCCC(NC(=O)c3cc(-c4ccccc4F)cs3)C2)cc1.O=C(O)C(F)(F)F (configuration not stated) | 100 | 99 | 6 |
| O=C(NC1CCC1)C1CCN(C(c2ccccc2)c2cc(F)cc(F)c2)CC1 (configuration not stated) | 94 | 72 | 0 |
| Cl.N#Cc1ccc2c(c1)CCN(CCC1CCC(NC(=O)/C=C/c3cccc4ccccc34)CC1)CC2 (configuration not stated) | 96 | 12 | 16 |
| Cc1ccc(-c2cccc3c(NC(=O)Nc4ccc5nccc(N6CCN(C)CC6)c5c4)cccc23)cn1.Cl | 90 | 89 | 6 |
| CCCNCc1ccc(-c2ccc(CN(CCOC)C(=O)Cc3cccnc3)cc2)nc1.O=C(O)C(F)(F)F | 92 | 13 | 10 |
| COC(=O)c1cccc(CNCc2ccc(-c3ccc(-c4nc5cc(C(F)(F)F)ccc5[nH]4)cc3)cc2)c1.O=C(O)C(F)(F)F | 100 | 98 | 22 |
| CCNc1cc(C(=O)N[C@@H](Cc2ccccc2)[C@H](O)CNC(C)(C)Cc2cccc(OC)c2)cc(N2CCCC2=O)c1.O=CO | 99 | 97 | 7 |
| Cc1cccc(Oc2cccc3[nH]nc(N)c23)c1 | 85 | 0 | 6 |
| CN(C1CCC(NC(=O)/C=C/c2ccccc2)CC1)C1CC2(CCN(C(=O)OC(C)(C)C)CC2)c2ccccc21 (configuration not stated) | 95 | 95 | 16 |
| CCCN1CCN(Cc2ccc(-c3ccc(-c4nc5ccccc5[nH]4)s3)cc2)CC1 | 100 | 93 | 29 |
| CCOc1cc(C)c(C2CCN(CCCCNC(=O)c3ccc(NC(=O)c4ccc(Cl)cc4)cc3)CC2)cc1C | 100 | 87 | 10 |
| N#Cc1cc(C(=O)c2cc(Cl)ccc2O)cn(-c2cccc(C(F)(F)F)c2)c1=O | 87 | 7 | 0 |
| Fc1ccc2[nH]c(-c3ccc(-c4ccc(CNCCc5cccnc5)cc4)s3)nc2c1.O=C(O)C(F)(F)F | 100 | 99 | 40 |
| O=C(O)C(F)(F)F.c1ccc(CCNCc2ccc(-c3cccc(CNc4ccc5ncccc5c4)c3)cc2)cc1 | 91 | 17 | 30 |
| COc1ccccc1CCNc1nc(C)cc(N[C@@H](Cc2ccccc2)C(=O)Nc2ccccc2)n1.O=C(O)C(F)(F)F | 100 | 86 | 30 |
| CCCC(C)NC(=O)[C@H](CC1CCCCC1)NC(=O)c1ccc(O)c(-c2ccc(OC)cc2)c1 (some centres not stated) | 89 | 37 | 3 |
| Cc1cc(-c2ccc(NC(=O)N3CCc4cc(Br)c(N5CCN(C)CC5)cc43)cc2)ccc1C#N | 99 | 56 | 100 |
| O=C(Nc1ccnc(N2CCCN(Cc3cccc(O)c3)CC2)c1)c1ccc(F)cc1.O=C(O)C(F)(F)F | 90 | 3 | 12 |
| CCNc1cc(C(=O)N[C@@H](Cc2ccccc2)[C@H](O)CNC2(C(C)C)CCC2)cc(N2CCCCS2(=O)=O)c1.Cl | 99 | 85 | 0 |
| CCN(CC)/C(=N\C(=N)NCCCCCCNC(=N)/N=C(\Nc1ccc(Cl)cc1)N(CC)CC)Nc1ccc(Cl)cc1 | 97 | 96 | 1 |

| SMILES | Inhibition (Plasmodium falciparum [1]) [%] | Inhibition (Plasmodium falciparum [2]) [%] | Inhibition (HepG2) [%] |
| --- | --- | --- | --- |
| Cc1[nH]c(C)c(-c2ccc(CCc3ccc(C(F)(F)F)cc3)nc2)c(=O)c1Cl | 97 | 97 | 24 |
| CCCCC(=O)Nc1nonc1-c1ccc(OCC)c(OCC)c1 | 100 | 95 | 9 |
| COc1ccc(NC(=O)CCNc2cc(C)nc(NCc3cccc(C)c3)n2)cc1.O=C(O)C(F)(F)F | 100 | 25 | 14 |
| Cc1[nH]c(C)c(-c2ccc(-c3ccc(OC(F)(F)F)cc3)cc2)c(=O)c1Br | 96 | 97 | 33 |
| COc1cc(C2CCCCC2)c(OC)cc1CC1c2cc(O)c(Cl)cc2CCN1C.Cl (configuration not stated) | 100 | 100 | 12 |
| O=C(Nc1ccc(-c2cccc(-c3nc4cc(C(F)(F)F)ccc4[nH]3)c2)cc1)c1ccncc1 | 100 | 23 | 63 |
| CNc1ccc(CNCc2cccc(-c3ccc(-c4nc5ccccc5[nH]4)s3)c2)cc1.O=C(O)C(F)(F)F | 100 | 77 | 15 |
| CN(C)CCNCc1nc(-c2ccc3c(Nc4ccc(Oc5ccccc5)cc4)ccnc3c2)cs1 | 100 | 100 | 8 |
| COc1cc(NC(=O)C(c2ccc(Cl)cc2)C(C)C)cc(OC)c1OC (configuration not stated) | 100 | 100 | 10 |
| Nc1nc2c(ncn2COC(COCc2ccccc2)COCc2ccccc2)c(=O)[nH]1.Nc1nc2ncn(COC(COCc3ccccc3)COCc3ccccc3)c2c(=O)[nH]1 | 86 | 57 | 18 |
| CN(CCCCCN1CCC(NC(=O)Nc2ccc(C(F)(F)F)cc2)C1)C(=O)/C=C/c1ccc(Cl)c(Cl)c1 (configuration not stated) | 100 | 11 | 28 |
| COc1ccccc1NC(=O)Nc1ccc(-c2ccc(-c3nc4cc(C(F)(F)F)ccc4[nH]3)cc2)cc1 | 100 | 61 | 52 |
| COc1ccc(C=NN=c2cc(C)[nH]c3ccccc23)c(OC)c1 | 100 | 94 | 24 |
| CC(=O)Nc1ccc(CN2CCCN(c3cc(NC(=O)c4cccc(C)c4)ccn3)CC2)cc1.O=C(O)C(F)(F)F | 92 | 10 | 0 |
| CN1CCN(c2ccc(Nc3ncc([N+](=O)[O-])c(Nc4ccccc4O)n3)cc2)CC1.O=C(O)C(F)(F)F | 100 | 97 | 98 |
| O=C(Nc1ccc(-c2ccccc2)s1)N[C@H]1CCN(Cc2ccc(OCCCN3CCCCC3)cc2)C1 | 100 | 40 | 5 |
| Br.CCCc1cc(C(C)=O)ccc1OCCCON1C(=N)N=C(N)NC1(C)C | 96 | 96 | 61 |
| CCCCCCN1CCCN(Cc2cccc(C(=O)Nc3ccc(C(C)(C)C)cc3)c2)CC1.O=C(O)C(F)(F)F | 93 | 23 | 41 |
| COc1ccc(-c2ccc(NC(=O)c3ccc(C#N)cc3)cc2)cc1CN1CCCC1.O=C(O)C(F)(F)F | 95 | 51 | 40 |
| NC1=NC2(CCCCC2)N(OCCCCCCCCNc2nc(N)nc(N)n2)C(N)=N1.O=C(O)C(F)(F)F | 96 | 99 | 44 |

| SMILES | Inhibition (Plasmodium falciparum [1]) [%] | Inhibition (Plasmodium falciparum [2]) [%] | Inhibition (HepG2) [%] |
| --- | --- | --- | --- |
| Cc1cc(OCCCN2CCN(CCN3CCOCC3)CC2)ccc1NC(=O)COc1ccc(Cl)cc1C(=O)c1cc(Cl)cc(C#N)c1 | 99 | 78 | 30 |
| Cc1c(Cl)cccc1S(=O)(=O)N1CCCCC(c2ccc(C(F)(F)F)cc2)=N1 | 86 | 91 | 15 |
| COc1ccc(C2C(C(=O)Nc3cc(Cl)c(OC)cc3OC)c3ccccc3C(=O)N2C)cc1 (configuration not stated) | 100 | 98 | 14 |
| O=C(NC1CCN(Cc2ccc(O)cc2)CC1)c1ccc(Cl)c(Cl)c1.O=C(O)C(F)(F)F | 95 | 3 | 1 |
| CCCNC(=O)C1CCN(C(c2ccccc2)c2ccc(Cl)c(Cl)c2)CC1 (configuration not stated) | 90 | 90 | 15 |
| CCOc1ccc(-c2nonc2NC(=O)c2ccc(OC(C)C)cc2)cc1OCC | 100 | 100 | 13 |
| CCCN(CCC)c1nn2c(=O)c(C(=O)N3CCN(Cc4ccccc4)CC3)cnc2s1 | 84 | 89 | 0 |
| COC(=O)c1cc(C(O)CNC(C)CCc2cccc(F)c2)ccc1O.Cl (configuration not stated) | 94 | 77 | 38 |
| Cl.Cn1ccnc1S(=O)(=O)CCNCc1ccc(-c2ccc3ncnc(Nc4ccc(OCc5cccc(F)c5)c(Cl)c4)c3c2)o1 | 100 | 94 | 0 |
| CCOc1cc(C(=O)N[C@@H](Cc2ccccc2)[C@H](O)CNCc2cc(OC)cc(OC)c2)cc(N2CCCCS2(=O)=O)c1.Cl | 100 | 98 | 0 |
| O=C(O)C(F)(F)F.c1ccc(-c2ccc(CNCc3ccc(-c4cccc(-c5nc6ccccc6[nH]5)c4)cc3)s2)nc1 | 98 | 80 | 48 |
| Cc1cc(NC2CCCC2)nc(Nc2ccccc2F)n1 | 97 | 53 | 24 |
| NC(=O)c1ccsc1NC(=O)CNC(c1ccccc1)c1ccc(Cl)cc1 (configuration not stated) | 83 | 89 | 25 |
| COc1ccc(-c2ccc(NC(=O)c3ccc(C#N)cc3)cc2)cc1CN1CCCN(C)CC1.O=C(O)C(F)(F)F | 99 | 75 | 27 |
| O=[N+]([O-])c1cccc(NC(=S)N2CCCN(Cc3ccc(Cl)cc3Cl)CC2)c1 | 94 | 50 | 3 |
| COc1cc(F)c2nccc([C@@H](O)CN3CCC(NCc4ccc5c(n4)NC(=O)CS5)C(F)C3)c2c1.Cl (some centres not stated) | 87 | 80 | 32 |
| COc1ccc(CNC(=O)c2cnc3cc(-c4c(C)noc4C)ccc3c2Nc2ccccc2C(C)(C)C)cc1.Cl | 99 | 69 | 9 |
| O=C(NC1CCN(Cc2ccccc2)CC1)c1cccc(-c2nc3ccc(Cl)cc3[nH]2)c1 | 98 | 0 | 6 |
| O=C(Cc1ccc(NC(=O)c2ccc(O)c(-c3ccc(Cl)c(Cl)c3)c2)cc1)NCc1cccc(C(F)(F)F)c1 | 95 | 28 | 0 |
